Inconclusive results are not listed. Active and inactive are the calls of the source. Unless noted, the call rests on the fitted dose curve; in most records, active means well fitted curve in the direction sought with a large enough effect; inconclusive means small, poorly fitted or top-dose-only effect, or another doubt; inactive means no such curve, though single readings can be large; an effect the other way counts as inactive or inconclusive.
How the values were obtained:
[1] = AP1 Signaling Pathway (AID 357; active means well fitted curve in either direction with a large enough effect, not every such curve was filed as active;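 further: ME-180 reporter cells stimulated with EGF at its EC50 level; on the % scale 0 is the no-effect control and ±100 the full control effect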); conditions: ME-180 AP-1-bla reporter, EGF-induced, beta-lactamase ratio, 5 h; at 7.69 µM (top of the series) unless noted
In short: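 Cells are seeded overnight, exposed to compound titrations and an EC50 level of EGF for 5 hours at 37 °C, then loaded with CCF4 dye for 2.5 hours. Beta-lactamase activity under the AP-1 element is read as a blue/green ratio.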

[2] = target: Cytochrome P450 1A2 (Homo sapiens) (UniProt P05177); assay: p450-cyp1a2 (AID 410; calls by dose curve;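 further: -100% = full effect of reference inhibitor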)
In short: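 Luminescent demethylation readout: Luciferin-ME (100uM, equal to Km) turned over by 20nM CYP1A2 for 60 min at room temperature after NADPH regeneration addition, following 10 min compound preincubation. Normalization used 57 uM furafylline as full inhibition.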

[3] = NFAT Signaling Pathway (AID 444; active means well fitted curve in either direction with a large enough effect, not every such curve was filed as active;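 further: carbachol stimulus at about its EC50 of 1 µM final; on the % scale 0 is the no-effect control and ±100 the full control effect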); conditions: Jurkat NFAT-bla M1, carbachol, beta-lactamase ratio, 5 h; at 7.69 µM (top of the series) unless noted
In short: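 Jurkat cells carrying an NFAT-driven β-lactamase reporter and co-transfected muscarinic M1 receptor were treated with compound plus carbachol (1 uM final, an EC50 level) for 5 h at 37 °C. CCF4 loading followed for 1 h at RT; 460/530 nm ratio gave %activity.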

[4] = Stat Signaling Pathway (AID 446; active means well fitted curve in either direction with a large enough effect, not every such curve was filed as active;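 further: ME-180 cervical cancer cells given 40 pM IL-6 alongside compound; SIE-controlled beta-lactamase reporter measured as 460/530 nm FRET emission ratio; on the % scale 0 is the no-effect control and ±100 the full control effect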); conditions: ME-180 (cervical carcinoma) SIE beta-lactamase reporter, IL-6 stimulated, 5 h; at 7.69 µM (top of the series) unless noted
In short: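 Normalization used AC90 stimulation (300 pM IL-6) and AC90 inhibition (125 nM pan-JAK inhibitor at 40 pM IL-6). The underlying signal is SIE-driven beta-lactamase in ME-180 cells after 5 h IL-6 exposure with compound.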

[5] = target: Glucocorticoid receptor (Homo sapiens) (UniProt P04150); assay: GR-GFP Redistribution (AID 450;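 active means compounds whose dose series gives a full or clear partial fitted curve of increased nuclear translocation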; further: potency means the concentration at half of the fitted maximal effect); conditions: U2OS GR-GFP nuclear translocation, laser cytometry, 2 h
[6] = target: Glucocorticoid receptor (Homo sapiens) (UniProt P04150); assay: GR-EFC Redistribution (AID 451; calls by dose curve; further: potency means the concentration at half of the fitted maximal effect); conditions: CHO-K1 GR-EFC translocation, beta-gal luminescence, 2 h
In short: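 CHO-K1 cells stably expressing nuclear-localized β-gal enzyme acceptor and GR fused C-terminally to the enzyme donor fragment; ligand-driven nuclear translocation restores β-gal by complementation. Compounds titrated up to 46 uM final, 2 h at 37 °C; luminescence read.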

[7] = target: Mitogen-activated protein kinase 10 (Mus musculus) (UniProt Q61831); assay: JNK3 AlphaScreen Assay (AID 530; active means well fitted curve in either direction with a large enough effect, not every such curve was filed as active;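 further: kinase came from lysate of stimulated human HepG2 cells; signal reports phosphorylation of biotinylated GST-cJun 1-79 at Ser73 with 10 µM ATP; on the % scale 0 is the no-effect control and ±100 the full control effect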)
In short: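 Phosphorylation of biotinylated GST-cJun(1-79) at Ser73 is measured by AlphaScreen proximity luminescence. Enzyme is JNK3 in HepG2 lysates activated with interleukin-1beta and tumor necrosis factor alpha; ATP is 10 uM final.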

[8] = target: 3',5'-cyclic-AMP phosphodiesterase 4B (Homo sapiens) (UniProt Q07343); assay: qHTS Assay for Inhibitors of PDE-IV (AID 607; active means well fitted activation curve with a large enough effect in the main read-out, with a control signal flat, not every such curve was filed as active; further: % of control where 0% means no effect)
In short: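 HEK293 ACTOne cells with CNG channel (1000/well), endogenous PDE4; membrane potential dye, compounds up to 22.9 uM final. Fluorescence Ex 535/Em 590; RO 20-1724 (100 uM final) as reference.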

[9] = target: Guanine nucleotide-binding protein G(i) subunit alpha-1 (Homo sapiens) (UniProt P63096); assay: qHTS Assay for Inhibitors of RGS12 GoLoco Motif Activity (Green Fluorophore) (AID 879);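 further: 0% = labeled peptide with Gαi1 and full inhibition = labeled peptide alone without protein; negative values mean loss of peptide binding seen as reduced polarization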
In short: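 A drop in FITC polarization marked displacement of the FITC-tagged RGS12 GoLoco peptide (10 nM) from Gαi1 (50 nM). Compounds were incubated 10 min at room temperature in Tris pH 7.5 buffer containing 150 mM NaCl, 0.1 mM GDP and 0.05% NP40; unlabeled peptide titration served as control.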

[10] = target: Cytochrome P450 3A4 (Homo sapiens) (UniProt P08684); assay: qHTS Assay for Activators of Cytochrome P450 3A4 (AID 885); further: nearly all actives have a fitted effect of over 65% in size
In short: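 Human CYP3A4 dealkylates Luciferin-PPXE to luciferin, which luciferase detection converts to light. Substrate was at its KM (25uM), buffer 200mM KPO4, reaction 60 min at RT.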

[11] = qHTS Assay for Identification of Small Molecule Antagonists for NFkB Signaling Pathway (AID 895; active means well fitted inhibition curve with a large enough effect in the signal ratio, with a control signal flat, not every such curve was filed as active; the % refers to the signal ratio; further: on the % scale 0 is the no-effect control and ±100 the full control effect)
In short: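 NFkB-bla ME-180 cervical carcinoma cells with beta-lactamase reporter under NFkB response element; compounds added, then TNF alpha at 10 pM final (EC50), 5 h at 37 C. LiveBLAzer substrate 2 h, room temperature; emission 460/530 nm at 405 nm excitation.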

[12] = target: Muscarinic acetylcholine receptor M1 (Rattus norvegicus) (UniProt P08482); assay: qHTS Assay for Antagonists of Acetylcholine Muscarinic M1 Receptor: Kinetic Measurement of Intracellular Calcium Response (AID 943);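 further: Fluo-4 calcium signal as peak divided by basal fluorescence over 4 min; nearly all actives have a fitted effect of over 75% in size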
In short: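 Antagonism measured as reduction of carbachol-evoked (EC80, 100 nM final) calcium flux in rat M1-CHO cells after 10 min compound exposure. Fluo-4 signal read kinetically; ratio of maximal to basal fluorescence.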

[13] = target: Pyruvate kinase (Leishmania mexicana) (UniProt Q27686); assay: qHTS Validation Assay for Inhibitors of Leishmania Mexicana Pyruvate Kinase (AID 945);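 further: 0% = DMSO only neutral control wells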
In short: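 LmPYK E451W 0.2 nM; 0.5 mM PEP, 0.1 mM ADP, 7 mM MgCl2, 50 mM KCl, imidazole pH 7.2, 0.01% Tween 20, 0.05% BSA; 1 h RT; PKLight luminescence; DMSO-normalized.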

[14] = target: Pyruvate kinase PKM (Homo sapiens) (UniProt P14618); assay: qHTS Assay for Activators of Human Muscle Pyruvate Kinase (AID 954; active means well fitted curve in the direction sought with a large enough effect, not every such curve was filed as active;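 further: 0% = uninhibited enzyme and -100% = no enzyme or full thiadiazolimine inhibition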)
In short: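 Compound pinned into substrate mix (0.5 mM PEP, 0.1 mM ADP), then 0.1 nM PKM2 added; 1 h, RT. Stop/detection luciferase reagent added, luminescence read. Normalized to no-inhibition and no-enzyme or reference-inhibitor controls.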

[15] = target: Alpha-galactosidase A (Homo sapiens) (UniProt P06280); assay: Counterscreen for Glucocerebrosidase Inhibitors: qHTS Assay for Human alpha-Galactosidase at pH 4.5 (AID 992); further: 0% is about no effect
In short: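 Steps: enzyme (2 nM final), then compound across 0.7 nM to 77 uM, then 80 uM fluorogenic galactopyranoside substrate; incubate 20 min at room temperature; quench at pH 10; measure fluorescence at 365/440 nm.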

[16] = target: alpha-glucosidase (Oryza sativa, rice) (UniProt Q653V4); assay: Counterscreen for Glucocerebrosidase Inhibitors: qHTS Assay for Rice alpha-Glucosidase at pH 5.0 (AID 997); further: potency means the concentration at half of the fitted maximal effect;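 on activity change, negative = inhibition: 0% = full activity with enzyme and -100% = basal without enzyme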
In short: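 Endpoint fluorogenic assay at pH 5.0: compounds (0.7 nM to 77 uM) titrated against 4 nM rice enzyme and 400 uM 4-MU-alpha-glucoside for 20 min at room temperature; NaOH/glycine stop, read ex 365/em 440 nm, Hill-fitted AC50.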

[17] = qHTS Assay for Identification of Small Molecule Agonists for Thrombopoietin (TPO) Signaling Pathway (AID 917); further: on the % scale 0 is the no-effect control and ±100 the full control effect
In short: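 First, Ba/F3 cells with human TPO receptor were held overnight without IL-3. Next, compounds and TPO (26 pM final) were added. After 24 hrs at 37 C, luciferase detection reagent was added and luminescence measured following 10 min at room temperature.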

[18] = target: Muscarinic acetylcholine receptor M1 (Rattus norvegicus) (UniProt P08482); assay: qHTS Assay for Antagonists of Acetylcholine Muscarinic M1 Receptor: Measurement of IP-One Response (AID 944); further: nearly all actives have a fitted effect of over 75% in size
In short: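 IP1 accumulation measured via TR-FRET between d2-IP1 and Eu-cryptate anti-IP1 antibody after carbachol (200 nM, EC80) stimulation for 30 min; rat M1-transfected CHO cells received compound 10 min before agonist.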

[19] = target: Cytochrome P450 2D6 (Homo sapiens) (UniProt P10635); assay: qHTS Assay for Inhibitors and Substrates of Cytochrome P450 2D6 (AID 891);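 further: luciferin methyl ether substrate demethylated by CYP2D6 with NADPH regeneration; on the % scale 0 is the no-effect control and ±100 the full control effect; nearly all actives have a fitted effect of over 60% in size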
In short: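 Luminescent read-out of luciferin formed by 5 nM human CYP2D6 demethylating 30 uM Luciferin-ME EGE (Km level) over 60 min at room temperature after NADPH regeneration addition. Data normalized to full inhibition by 1.43 uM quinidine.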

[20] = target: Cytochrome P450 2C19 (Homo sapiens) (UniProt P33261); assay: qHTS Assay for Inhibitors and Substrates of Cytochrome P450 2C19 (AID 899); further: on the % scale 0 is the no-effect control and ±100 the full control effect; nearly all actives have a fitted effect of over 60% in size
In short: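 Human CYP2C19 (5nM) with Luciferin-H EGE at 10uM (its KM) in 50mM KPO4 was preincubated with compound for 10 min at 37C. NADPH regeneration started a 60 min 37C reaction. Luciferin was read by luminescence, normalized to 57uM ketoconazole.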

Sequence of 3',5'-cyclic-AMP phosphodiesterase 4B (Homo sapiens) (Q07343 whole entry, looked up): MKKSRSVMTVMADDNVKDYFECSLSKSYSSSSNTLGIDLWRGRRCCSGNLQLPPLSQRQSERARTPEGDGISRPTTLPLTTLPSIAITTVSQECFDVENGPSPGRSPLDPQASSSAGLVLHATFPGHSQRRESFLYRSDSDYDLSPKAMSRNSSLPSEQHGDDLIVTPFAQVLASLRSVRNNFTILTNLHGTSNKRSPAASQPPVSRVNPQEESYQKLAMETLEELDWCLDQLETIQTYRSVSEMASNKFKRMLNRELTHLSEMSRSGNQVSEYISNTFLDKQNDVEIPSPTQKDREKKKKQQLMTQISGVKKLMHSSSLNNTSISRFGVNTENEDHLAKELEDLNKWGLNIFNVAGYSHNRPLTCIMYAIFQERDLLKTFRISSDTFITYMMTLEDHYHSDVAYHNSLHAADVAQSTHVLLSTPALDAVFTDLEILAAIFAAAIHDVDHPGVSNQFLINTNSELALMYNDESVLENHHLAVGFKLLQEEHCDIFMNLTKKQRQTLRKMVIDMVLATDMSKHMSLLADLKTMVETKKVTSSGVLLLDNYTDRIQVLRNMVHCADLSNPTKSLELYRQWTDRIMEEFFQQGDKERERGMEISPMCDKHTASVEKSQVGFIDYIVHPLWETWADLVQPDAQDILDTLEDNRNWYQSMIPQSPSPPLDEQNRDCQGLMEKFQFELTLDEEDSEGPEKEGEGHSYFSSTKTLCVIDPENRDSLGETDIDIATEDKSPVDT
Sequence of Muscarinic acetylcholine receptor M1 (Rattus norvegicus) (P08482 whole entry, looked up): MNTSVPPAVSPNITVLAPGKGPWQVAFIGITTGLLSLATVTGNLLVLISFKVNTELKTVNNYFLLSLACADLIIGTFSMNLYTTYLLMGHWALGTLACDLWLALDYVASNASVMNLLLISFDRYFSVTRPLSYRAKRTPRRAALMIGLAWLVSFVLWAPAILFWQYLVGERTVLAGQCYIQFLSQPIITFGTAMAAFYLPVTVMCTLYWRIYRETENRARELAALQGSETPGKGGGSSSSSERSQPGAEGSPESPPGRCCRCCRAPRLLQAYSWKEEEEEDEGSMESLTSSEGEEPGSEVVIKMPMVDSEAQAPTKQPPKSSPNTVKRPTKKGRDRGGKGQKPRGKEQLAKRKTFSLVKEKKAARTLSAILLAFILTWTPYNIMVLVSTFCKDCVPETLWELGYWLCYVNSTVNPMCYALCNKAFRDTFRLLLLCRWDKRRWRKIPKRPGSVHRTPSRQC
Sequence of Pyruvate kinase PKM (Homo sapiens) (P14618 whole entry, looked up): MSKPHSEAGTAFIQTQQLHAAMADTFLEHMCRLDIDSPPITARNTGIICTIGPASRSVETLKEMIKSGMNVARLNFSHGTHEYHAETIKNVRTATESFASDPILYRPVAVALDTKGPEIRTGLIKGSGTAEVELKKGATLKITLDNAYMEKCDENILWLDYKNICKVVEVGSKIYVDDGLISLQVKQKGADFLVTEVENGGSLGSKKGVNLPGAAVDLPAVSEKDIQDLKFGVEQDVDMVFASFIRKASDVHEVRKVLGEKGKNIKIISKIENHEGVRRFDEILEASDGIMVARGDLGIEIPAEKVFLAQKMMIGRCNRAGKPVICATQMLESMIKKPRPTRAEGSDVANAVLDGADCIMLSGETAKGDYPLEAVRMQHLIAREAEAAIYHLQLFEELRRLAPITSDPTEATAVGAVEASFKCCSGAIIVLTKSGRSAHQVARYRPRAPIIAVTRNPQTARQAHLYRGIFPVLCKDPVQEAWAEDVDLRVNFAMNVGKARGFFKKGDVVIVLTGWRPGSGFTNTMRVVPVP
Sequence of Pyruvate kinase (Leishmania mexicana) (Q27686 2-499 E452W): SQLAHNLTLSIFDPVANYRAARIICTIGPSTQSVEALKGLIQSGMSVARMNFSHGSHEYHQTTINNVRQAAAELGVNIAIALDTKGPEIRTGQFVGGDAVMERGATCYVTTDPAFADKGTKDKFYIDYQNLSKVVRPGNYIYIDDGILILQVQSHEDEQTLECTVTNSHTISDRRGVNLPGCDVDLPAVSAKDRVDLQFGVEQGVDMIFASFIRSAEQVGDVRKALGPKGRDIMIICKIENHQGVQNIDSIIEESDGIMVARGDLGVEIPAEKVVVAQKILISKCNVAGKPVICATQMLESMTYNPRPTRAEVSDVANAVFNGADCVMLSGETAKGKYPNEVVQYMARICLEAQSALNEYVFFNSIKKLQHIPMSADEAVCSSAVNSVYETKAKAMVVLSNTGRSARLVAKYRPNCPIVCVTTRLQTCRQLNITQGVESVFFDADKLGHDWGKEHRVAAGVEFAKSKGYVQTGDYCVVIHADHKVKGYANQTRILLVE
Sequence of Glucocorticoid receptor (Homo sapiens) (P04150 whole entry, looked up, the tested form may be a part): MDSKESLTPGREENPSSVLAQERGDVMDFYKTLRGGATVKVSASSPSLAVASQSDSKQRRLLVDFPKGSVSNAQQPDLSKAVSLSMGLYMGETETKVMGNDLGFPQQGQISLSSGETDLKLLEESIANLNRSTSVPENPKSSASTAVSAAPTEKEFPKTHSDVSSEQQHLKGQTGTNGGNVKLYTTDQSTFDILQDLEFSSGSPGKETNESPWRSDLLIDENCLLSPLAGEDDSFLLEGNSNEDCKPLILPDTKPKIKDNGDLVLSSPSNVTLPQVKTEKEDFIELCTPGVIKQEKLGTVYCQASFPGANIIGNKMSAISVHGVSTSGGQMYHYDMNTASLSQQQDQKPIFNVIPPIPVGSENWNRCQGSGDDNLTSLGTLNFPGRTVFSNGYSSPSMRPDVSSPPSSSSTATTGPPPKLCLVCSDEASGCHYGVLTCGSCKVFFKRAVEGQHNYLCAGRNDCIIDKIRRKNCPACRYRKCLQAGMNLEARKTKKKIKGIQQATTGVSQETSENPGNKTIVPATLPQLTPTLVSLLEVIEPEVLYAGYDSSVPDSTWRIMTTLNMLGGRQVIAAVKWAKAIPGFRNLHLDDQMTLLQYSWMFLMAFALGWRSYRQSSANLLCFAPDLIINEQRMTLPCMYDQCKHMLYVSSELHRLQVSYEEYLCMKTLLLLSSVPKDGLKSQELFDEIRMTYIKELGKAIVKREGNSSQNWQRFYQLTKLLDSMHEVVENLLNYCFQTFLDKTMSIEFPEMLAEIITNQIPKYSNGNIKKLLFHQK
Sequence of Alpha-galactosidase A (Homo sapiens) (P06280 whole entry, looked up): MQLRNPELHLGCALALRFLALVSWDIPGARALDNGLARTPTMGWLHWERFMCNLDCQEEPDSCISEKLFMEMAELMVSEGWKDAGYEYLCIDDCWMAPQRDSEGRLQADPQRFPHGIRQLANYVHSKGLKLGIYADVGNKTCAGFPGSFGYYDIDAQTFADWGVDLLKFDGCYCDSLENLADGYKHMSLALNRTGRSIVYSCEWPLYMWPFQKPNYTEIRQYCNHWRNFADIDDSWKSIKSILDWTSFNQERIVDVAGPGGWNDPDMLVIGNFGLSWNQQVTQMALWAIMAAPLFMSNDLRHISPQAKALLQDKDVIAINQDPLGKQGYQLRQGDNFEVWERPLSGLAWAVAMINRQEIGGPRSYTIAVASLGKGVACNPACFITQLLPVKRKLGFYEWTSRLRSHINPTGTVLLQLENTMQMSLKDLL
Sequence of Cytochrome P450 1A2 (Homo sapiens) (P05177 whole entry, looked up): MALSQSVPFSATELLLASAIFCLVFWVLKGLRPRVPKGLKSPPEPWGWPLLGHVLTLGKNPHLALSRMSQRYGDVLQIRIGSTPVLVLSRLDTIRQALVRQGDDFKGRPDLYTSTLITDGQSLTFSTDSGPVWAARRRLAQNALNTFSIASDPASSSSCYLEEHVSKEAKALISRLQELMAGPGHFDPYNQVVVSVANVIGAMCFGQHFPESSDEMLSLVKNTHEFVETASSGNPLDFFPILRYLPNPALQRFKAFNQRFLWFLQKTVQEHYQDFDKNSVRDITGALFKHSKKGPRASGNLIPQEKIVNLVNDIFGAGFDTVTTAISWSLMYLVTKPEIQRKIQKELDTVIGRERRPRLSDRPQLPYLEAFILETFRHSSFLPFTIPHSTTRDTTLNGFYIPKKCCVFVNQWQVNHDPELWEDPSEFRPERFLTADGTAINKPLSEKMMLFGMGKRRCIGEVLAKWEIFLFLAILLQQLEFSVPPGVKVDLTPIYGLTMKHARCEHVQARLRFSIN
Sequence of Guanine nucleotide-binding protein G(i) subunit alpha-1 (Homo sapiens) (P63096 whole entry, looked up): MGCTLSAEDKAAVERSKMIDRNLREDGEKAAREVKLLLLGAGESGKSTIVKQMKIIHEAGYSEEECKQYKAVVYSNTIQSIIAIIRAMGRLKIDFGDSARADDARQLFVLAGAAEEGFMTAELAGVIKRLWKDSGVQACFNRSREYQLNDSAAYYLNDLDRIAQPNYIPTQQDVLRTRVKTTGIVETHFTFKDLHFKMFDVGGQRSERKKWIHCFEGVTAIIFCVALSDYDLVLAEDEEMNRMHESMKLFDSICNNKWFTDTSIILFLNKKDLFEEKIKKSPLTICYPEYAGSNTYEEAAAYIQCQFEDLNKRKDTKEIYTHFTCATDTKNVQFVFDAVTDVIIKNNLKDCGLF
Sequence of Cytochrome P450 3A4 (Homo sapiens) (P08684 whole entry, looked up): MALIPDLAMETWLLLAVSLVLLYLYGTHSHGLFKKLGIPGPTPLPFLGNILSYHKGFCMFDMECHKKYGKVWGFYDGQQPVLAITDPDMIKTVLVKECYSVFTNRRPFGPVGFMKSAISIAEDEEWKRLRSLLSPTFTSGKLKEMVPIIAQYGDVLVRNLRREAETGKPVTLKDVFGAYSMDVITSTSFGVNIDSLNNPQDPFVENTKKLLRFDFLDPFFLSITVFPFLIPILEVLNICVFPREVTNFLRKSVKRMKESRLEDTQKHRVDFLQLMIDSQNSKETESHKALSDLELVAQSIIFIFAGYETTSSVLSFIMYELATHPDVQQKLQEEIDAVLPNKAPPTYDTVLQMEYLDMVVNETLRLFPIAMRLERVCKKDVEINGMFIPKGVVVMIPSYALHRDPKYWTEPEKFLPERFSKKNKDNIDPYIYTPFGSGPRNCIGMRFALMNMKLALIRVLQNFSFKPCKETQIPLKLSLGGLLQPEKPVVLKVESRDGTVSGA

CN1CC[C@@]2(CCN3CCc4c(oc5ccccc45)[C@@H]3C2)N(C)C1=O
inactive: activity change, negative = inhibition [1] 18% [at 38 µM] | Potency [2] | activity change, negative = inhibition [3] -21.7% [at 38 µM] | activity, negative = inhibition [4] -5.91% [at 38 µM] | Potency [5] > 46 µM | Potency [6] > 46 µM | Potency [7] | Potency [8] | outcome [9] | Potency [10] | Potency [11] | Potency [12] | outcome [13] | outcome [14] | outcome [15] | Potency [16]

O=C(O)/C=C\c1cnc[nH]1
inactive: activity change, negative = inhibition [1] 4.19% [at 38 µM] | Potency [2] | activity change, negative = inhibition [3] 9.72% [at 38 µM] | activity, negative = inhibition [4] 3.14% [at 38 µM] | Potency [5] > 46 µM | Potency [6] > 46 µM | Potency [7] | Potency [8] | outcome [9] | Potency [10] | outcome [17] | Potency [12] | Potency [18] | outcome [14] | outcome [15] | Potency [16]

O=C(O)CCCC[C@H]1CCSS1
inactive: activity change, negative = inhibition [1] -4.68% [at 38 µM] | Potency [2] | activity change, negative = inhibition [3] -1.58% [at 38 µM] | activity, negative = inhibition [4] -7.28% [at 38 µM] | Potency [5] > 46 µM | Potency [6] > 46 µM | Potency [7] | Potency [8] | outcome [9] | Potency [11] | outcome [17] | outcome [13] | outcome [14] | outcome [15] | Potency [16]

CSc1nc(N)c2ncn([C@@H]3O[C@@H](COP(=O)(O)OP(=O)(O)OP(=O)(O)O)[C@@H](O)[C@H]3O)c2n1
inactive: activity change, negative = inhibition [1] 18.4% [at 38 µM] | Potency [2] | activity change, negative = inhibition [3] 0.479% [at 38 µM] | activity, negative = inhibition [4] -1.18% [at 38 µM] | Potency [5] > 46 µM | Potency [6] > 46 µM | Potency [7] | Potency [8] | outcome [9] | Potency [19] | Potency [20] | outcome [17] | Potency [18] | outcome [13] | outcome [14] | outcome [15] | Potency [16]

OC[C@@H]1NC[C@@H](O)[C@@H](O)[C@H]1O
active: Potency [16] 0.0794 µM
inactive: activity change, negative = inhibition [1] 0.931% [at 38 µM] | Potency [2] | activity change, negative = inhibition [3] 1.96% [at 38 µM] | activity, negative = inhibition [4] -28.2% [at 38 µM] | Potency [5] > 46 µM | Potency [6] > 46 µM | Potency [7] | Potency [8] | outcome [9] | Potency [11] | outcome [17] | Potency [12] | Potency [18] | outcome [13] | outcome [14] | outcome [15]
